Hit rate of the full screen: of about 310,000 compounds, about 14,000 (4.5%) showed an effect of 50% or more. Effects have a minus sign here. This excerpt belongs to a sample that is enriched for strong results.
The molecules below were run against human ether-à-go-go-related gene (hERG) potassium channel (human, UniProt Q12809) (assay: primary screen, population patch clamp on CHO cells stably expressing hERG; higher = less effect of the substance).
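Note: peak tail current of the secondary pulse compared with the same well before compound.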

Sequence of human ether-à-go-go-related gene (hERG) potassium channel (Q12809 whole entry, looked up): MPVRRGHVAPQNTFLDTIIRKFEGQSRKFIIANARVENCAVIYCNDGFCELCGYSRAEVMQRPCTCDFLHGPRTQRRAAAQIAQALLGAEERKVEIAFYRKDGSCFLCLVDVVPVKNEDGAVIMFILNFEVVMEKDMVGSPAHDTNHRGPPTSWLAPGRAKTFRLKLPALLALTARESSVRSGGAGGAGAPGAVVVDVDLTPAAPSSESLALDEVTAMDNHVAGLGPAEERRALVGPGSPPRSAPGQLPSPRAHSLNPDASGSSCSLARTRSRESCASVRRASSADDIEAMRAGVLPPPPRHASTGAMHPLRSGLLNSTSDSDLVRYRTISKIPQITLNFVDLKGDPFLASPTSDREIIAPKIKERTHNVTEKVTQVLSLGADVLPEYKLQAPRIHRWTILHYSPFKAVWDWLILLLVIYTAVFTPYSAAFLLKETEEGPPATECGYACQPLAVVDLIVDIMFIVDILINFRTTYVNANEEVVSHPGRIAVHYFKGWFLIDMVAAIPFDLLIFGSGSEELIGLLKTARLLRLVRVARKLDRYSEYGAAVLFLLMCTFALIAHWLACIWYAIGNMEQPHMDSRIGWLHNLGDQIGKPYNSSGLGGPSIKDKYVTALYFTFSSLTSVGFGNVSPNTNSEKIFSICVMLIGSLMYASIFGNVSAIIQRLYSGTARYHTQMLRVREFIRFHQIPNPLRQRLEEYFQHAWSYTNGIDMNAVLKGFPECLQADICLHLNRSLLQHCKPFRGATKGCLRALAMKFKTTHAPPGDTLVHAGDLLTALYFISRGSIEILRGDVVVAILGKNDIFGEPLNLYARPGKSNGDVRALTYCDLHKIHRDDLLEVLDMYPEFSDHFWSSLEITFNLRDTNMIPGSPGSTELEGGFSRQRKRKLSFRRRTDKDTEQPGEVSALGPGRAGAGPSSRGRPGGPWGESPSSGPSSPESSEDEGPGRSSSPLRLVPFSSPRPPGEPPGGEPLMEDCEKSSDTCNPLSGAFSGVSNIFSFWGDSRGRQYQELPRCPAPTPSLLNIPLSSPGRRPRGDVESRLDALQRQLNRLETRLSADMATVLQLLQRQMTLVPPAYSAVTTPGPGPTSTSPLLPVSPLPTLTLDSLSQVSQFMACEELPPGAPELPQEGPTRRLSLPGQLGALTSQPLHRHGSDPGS

Structure (SMILES) | hERG current change (%, negative = inhibition) at 10uM
CC1CCCCN1CC(=O)Nc1ccc2c(c1)OCO2.O=C(O)C(=O)O (stereo not shown) | -20.1%
O=C(Nc1ccc(Cl)cc1)C1CCCN(C2=NS(=O)(=O)c3ccccc32)C1 (stereo not shown) | -60%
COc1ccccc1-c1nnc(SCC(=O)NCc2ccco2)n1N | 17.2%
CCc1cccc(C)c1NS(=O)(=O)c1cc(Br)cnc1N | 8.34%
Cc1ccc[n+](CC(=O)Nc2cccc(Cl)c2)c1.[Cl-] | 18.4%
O=C1CC(O)(C(F)(F)F)Oc2c1ccc1ccccc21 (stereo not shown) | 7.95%
CCN(CC)c1ccc(SS(=O)(=O)O)cc1 | 9.02%
CN1CCN(S(=O)(=O)c2ccc(N(C)Cc3ccc(C(F)(F)F)cc3)c([N+](=O)[O-])c2)CC1 | -5.45%
Cn1c(CN2CCN(c3ccccc3NS(C)(=O)=O)CC2)nc2ccccc21 | -61.5%
O=C(O)C(=O)O.c1ccc(-c2ccccc2OCCCN2CCCC2)cc1 | -65%
COc1ccc(C)cc1N/C(N)=N/c1nc(C)cc(C)n1 | -74.4%
O=C(Nc1ccc(Cl)cn1)C1CCCN(c2ncnc3c2nc2n3CCCCC2)C1 (stereo not shown) | -57.7%
Cc1ccc(NC(=O)C2OCCc3ccccc32)cc1C (stereo not shown) | -3.78%
CC(C(N)=O)N1CC(c2ccc(Cl)cc2)CC1=O (stereo not shown) | -10.8%
COc1cccc(C(=O)NCCS(=O)(=O)NCc2cccnc2)c1 | 8.66%
COc1ccc(S(=O)(=O)n2nc(OC(=O)c3cccs3)cc2N)cc1 | -3.07%
COc1cc(/C=C/c2ccc3cccc(O)c3n2)ccc1O | -0.305%
CC(=O)Nc1ccc(NC(=O)COc2ncnc3ccccc23)cc1 | -7.63%
Cc1cccn2c(=O)c(/C=C(\C#N)S(=O)(=O)c3ccccc3)c(N3CCCCC3)nc12 | 9.28%
CN(CC1CCCN(CCc2ccc(Cl)cc2)C1)C(=O)c1ccc2nc[nH]c2c1 (stereo not shown) | -34.1%
CCN1CCN(c2ccc(S(=O)(=O)N3CCOCC3)cc2NC(=O)c2ccc(C)c(C)c2)CC1 | -40%
COc1cc(CN2CCCCC2C(=O)Nc2ccc(Oc3ccccc3)nc2)ccc1O (stereo not shown) | -4.36%
COc1ccc(C(CNC(=O)C(CCSC)NC(=O)c2ccccc2Cl)N2CCOCC2)cc1 (stereo not shown) | -8.2%
COCCCn1c(N)c(C(=O)NCc2ccco2)c2nc3ccccc3nc21 | 4.53%
Cc1nc2nc(C)c(CCC(=O)Nc3ccc4c(c3)OCO4)c(C)n2n1 | -18%

Structure (SMILES) | hERG current change (%, negative = inhibition) at 10uM
CCSc1ccccc1C(=O)N1CCCC1 | -5.81%
Br.O=C(CSc1nc2ccccc2c(=O)n1-c1ccccc1)c1cccc([N+](=O)[O-])c1 | -7.38%
CCc1c(C)sc(NC(=S)N2CCN(C(=O)C3CCCO3)CC2)c1C(=O)OC (stereo not shown) | -13%
COc1ccc2c(c1)c(CC(=O)Nc1cccc(S(N)(=O)=O)c1)c(C)n2C(=O)c1ccc(Cl)cc1 | 1.02%
CC1CCN(CCc2nc3cc(NC(=O)NC4CCCCC4)ccc3n2C)CC1 | -15.1%
CCN(CC)CCOC(=O)C(Cc1ccco1)Cc1cccc2ccccc12.O=C(O)C(=O)O (stereo not shown) | -76.8%
CCCNC(=O)c1ccc(N2CCC3(CC2)CC(c2ccccc2)=NO3)c(NC(=O)c2cccc(C)c2)c1 | -18.6%
CC(=O)c1cccc(Nc2nc(-c3ccccc3)nc3ccccc23)c1.Cl | 26.9%
O=c1c2c(-c3ccc([N+](=O)[O-])cc3)csc2nc2n1CCCCC2 | -34.6%
COc1cc(CNCc2ccccn2)ccc1OCc1cccc(Cl)c1.Cl | -54%
OC(COc1ccc(F)cc1Cl)CN1CCc2ccccc2C1 (stereo not shown) | -41.7%
O=C(O)CN1c2cccc3cccc(c23)S1(=O)=O | 32.4%
CCOC(=O)c1ccc(NC(=S)N(CCN(C)C)Cc2cccs2)cc1 | -9.16%
Cn1c(N)c(C(=O)CSc2nc3ccccc3c(=O)n2CCCN2CCOCC2)c(=O)n(C)c1=O | 2.7%
COC(=O)CNC(=O)c1ccccc1C | 11.2%
Brc1ccc(OCCCOc2cccc3cccnc23)cc1 | 6.35%
CCC(=O)N/N=C(\C)CC(=O)Nc1cccc([N+](=O)[O-])c1 | 9.57%
O=C1c2cccc3cccc(c23)C(=O)N1CCCN1CCN(c2ccc(F)cc2)CC1 | -69.2%
Cc1ccc2c(c1)C1CN(C)CCC1N2C(=S)Nc1ccc(Cl)cc1Cl (stereo not shown) | -34.2%
CSc1cccc(NC(=S)N2CCC(N(C)C3CCCCC3)CC2)c1 | -64.4%
C=C(C)c1cccc(C(C)(C)NC(=O)Nc2ccc(OC)cc2)c1 | 8.48%
CN(Cc1nccn1C)C(=O)C1CCC(=O)N(CCc2ccc(Cl)cc2)C1 (stereo not shown) | -53.8%
Cc1oc(-c2cccc3ccccc23)nc1CN1CCN(c2ncnc3ccccc23)CC1 | -11.9%
CCCCOc1ccc(-n2nc(C)cc2C)nn1 | -16.3%
